Measured values reported in PubChem BioAssay (NCI).
This is part of a sample that, as a whole, favours compounds with a hit. Of some 83,000 tested, about 20% had one in any assay.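 The endpoint reported here, percent growth, reads 100 for growth as untreated, 0 for no net growth and -100 for all cells dead.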 Activity calls are given as the source filed them. The calls were made as follows: active = growth percent below 10; inactive = the rest.

Experiments:
Assay in all cases: NCI-60 one-dose screen, 48 h (100 = growth as untreated, 0 = no growth, -100 = all killed)
Conditions in all cases: 10 µM unless noted
[1] = system: EKVX NSCLC
[2] = system: SN12C renal
[3] = system: UO-31 renal
[4] = system: TK-10 renal
[5] = system: ACHN renal
[6] = system: CAKI-1 renal
[7] = system: A498 renal
[8] = system: CCRF-CEM leukemia
[9] = system: MOLT-4 leukemia
[10] = system: SR leukemia
[11] = system: OVCAR-8 ovarian
[12] = system: OVCAR-5 ovarian
[13] = system: OVCAR-4 ovarian
[14] = system: SK-OV-3 ovarian
[15] = system: IGROV1 ovarian
[16] = system: OVCAR-3 ovarian
[17] = system: HS 578T breast
[18] = system: NCI/ADR-RES ovarian
[19] = system: RPMI-8226 leukemia

Measured: growth

COc1cc(OCc2cccc(-c3ccc(C(O)c4nccs4)cc3)c2C)cc(OC)c1CNCCNC(C)=O (stereo unspecified)
inactive: [1] 97% | [2] 98.1% | [3] 89% | [4] 98.9% | [5] 101% | [6] 93.7% | [7] 88.2% | [8] 91.9% | [9] 94.9% | [10] 85.9% | [11] 96.1% | [12] 98.5% | [13] 91.8% | [14] 113% | [15] 103% | [16] 109% | [17] 105% | [18] 101%

COc1ccc(-c2c(C(=O)NS(C)(=O)=O)n(Cc3cccc(C(F)(F)F)c3)c3ccccc23)cc1
inactive: [1] 91% | [2] 85.2% | [3] 73% | [4] 105% | [5] 91.8% | [6] 80.1% | [7] 80.1% | [8] 75.5% | [9] 90.3% | [19] 81.2% | [11] 82.1% | [12] 106% | [13] 96.1% | [14] 97.2% | [15] 90.7% | [16] 88.5% | [17] 86.5% | [18] 94.4%

CC(C)C(=O)Nc1ccc(-c2nc(-c3cccc(OCCN4CCOCC4)c3)c(-c3ccnc(Br)c3)[nH]2)cc1
active: [10] -3.9% | [17] -26%
inactive: [1] 77.2% | [2] 70.5% | [3] 12.4% | [4] 85.3% | [5] 58.7% | [6] 44% | [7] 54.7% | [8] 29% | [9] 10.6% | [11] 51.8% | [12] 75.2% | [13] 60% | [14] 73.6% | [16] 63.3% | [18] 91.7%

COc1ccc(N)c(N)c1
inactive: [1] 105% | [2] 100% | [3] 75.3% | [4] 113% | [5] 97.3% | [6] 94.4% | [7] 95.1% | [8] 83.1% | [9] 96.2% | [10] 121% | [11] 108% | [12] 110% | [13] 103% | [14] 96.9% | [15] 107% | [16] 125% | [17] 110%

O=c1[nH]c2c(ccc3cnccc32)c2c1CCC2
inactive: [9] 15.9% | [11] 13.9% | [13] 28.3%
active: [1] -13.5% | [2] 7.16% | [3] -11.5% | [4] -5.65% | [5] 6.67% | [6] -19.9% | [7] -51.5% | [8] -22.3% | [19] -31% | [12] -2.64% | [14] 3.27% | [15] -71% | [16] -27% | [17] -21.8% | [18] 7.35%

CCOC(=O)Cn1c(=O)c2c(c3ccccc3n2C)n2nnc(-c3ccccc3)c12
inactive: [1] 95.1% | [2] 118% | [3] 74.9% | [4] 120% | [5] 97.3% | [6] 96.8% | [7] 127% | [8] 282% | [9] 92.8% | [19] 136% | [11] 106% | [12] 70.9% | [13] 104% | [14] 103% | [15] 68.7% | [16] 109% | [17] 107% | [18] 102%

O=[N+]([O-])c1ccccc1NCSc1ccc(Cl)cc1
inactive: [1] 104% | [2] 72% | [3] 68.3% | [4] 101% | [5] 104% | [6] 95.3% | [7] 86% | [8] 25% | [9] 49.7% | [10] 65% | [11] 95.5% | [12] 114% | [13] 108% | [14] 109% | [15] 123% | [16] 109% | [17] 99.7%

O=C(O)c1cn(C2CC2)c2cc(N3CCN(C(=O)Nc4nc(-c5ccc(Cl)cc5)cs4)CC3)c(F)cc2c1=O
inactive: [1] 19.6% | [4] 21.8% | [6] 17.1% | [8] 13.6% | [10] 11.2% | [12] 27.5% | [13] 23.7% | [17] 35.5% | [18] 38.1%
active: [2] 7.2% | [3] 2.13% | [5] 6.02% | [7] -3.82% | [9] 2.05% | [11] 7.37% | [14] -2.39% | [16] 5.86%

COc1ccc(C2C(N)=NNC2c2cccc(O)c2)cc1 (stereo unspecified)
inactive: [1] 95.5% | [2] 96.4% | [3] 83.7% | [4] 122% | [5] 106% | [6] 88.7% | [7] 126% | [8] 105% | [9] 96.7% | [10] 81.2% | [11] 93.8% | [12] 107% | [13] 108% | [14] 98.9% | [15] 90.6% | [16] 106% | [17] 110% | [18] 99.1%

COc1cccc(-c2nc(-c3ccc(NC(=O)c4ccccc4)cc3)[nH]c2-c2ccnc(Br)c2)c1
active: [3] 3.81% | [7] -28.3% | [10] -2.71% | [14] 6.72% | [17] -25.8%
inactive: [1] 24.4% | [2] 53.8% | [5] 24.8% | [6] 20.4% | [8] 21.4% | [9] 15.1% | [11] 34% | [13] 38.4% | [15] 55.1% | [16] 40% | [18] 35.5%

NCCCNc1nc2ccc(Cl)cc2c2c(=O)c3cc(F)ccc3sc12
inactive: [1] 81.3% | [2] 71% | [3] 46.3% | [4] 89% | [5] 35.4% | [6] 24.4% | [7] 23.4% | [8] 12.1% | [11] 57.3% | [12] 83.5% | [13] 11.3% | [14] 89.4% | [15] 52.8% | [17] 65.9%
active: [9] 8.78% | [10] -27.4% | [16] 8.74%

CCc1ccc(Oc2c(-c3ccc(OCc4ccc(Cl)cc4)cc3O)nn(C)c2C(F)(F)F)cc1
active: [1] 9.36% | [2] 4.95% | [3] -22.9% | [4] -1.88% | [5] 5.42% | [6] 3.34% | [7] -22.6% | [8] 1.82% | [9] -13.6% | [10] -26.4% | [19] -16.8% | [14] -6.92% | [16] -20.9% | [17] 7.74% | [18] -3.62%
inactive: [12] 13.2% | [13] 12.5% | [15] 24.3%

COc1cc(C2CC(c3ccc(SC)cc3)=NN2C(C)=O)cc(OC)c1OC (stereo unspecified)
inactive: [1] 74.5% | [2] 91.4% | [3] 71.2% | [4] 86.2% | [5] 89.3% | [6] 65.5% | [7] 68.1% | [8] 52.9% | [9] 43.2% | [10] 33.8% | [12] 100% | [13] 93.8% | [14] 89% | [15] 53.8% | [16] 21.7% | [17] 79.7% | [18] 24.4%

Cn1cc(C(=O)c2nc(-c3cn(C)c4ccc(F)cc34)no2)c2cc(F)ccc21
inactive: [1] 107% | [2] 91.9% | [3] 63% | [4] 108% | [5] 94.1% | [6] 88.9% | [7] 113% | [8] 92% | [9] 99.6% | [19] 91.1% | [11] 95.5% | [12] 85.9% | [13] 90.8% | [14] 81% | [15] 77.8% | [16] 98.4% | [17] 87% | [18] 102%

C#C[C@]1(O)CC[C@H]2[C@@H]3CC=C4c5sc(Nc6ccccc6)nc5CC[C@]4(C)[C@H]3CC[C@@]21C
active: [7] -37.1% | [8] 6.66% | [9] 7.73% | [19] -32.1% | [14] -35.3% | [17] -19.9%
inactive: [1] 36.3% | [2] 29.2% | [3] 13.5% | [4] 56.8% | [5] 20.1% | [6] 21.5% | [12] 52% | [13] 51.6% | [15] 46.7% | [16] 31.5% | [18] 38.2%

COc1ccc2[nH]c(-c3ccccc3)c(/C=C(\C#N)S(=O)(=O)c3ccccc3)c2c1
active: [10] 2.79%
inactive: [1] 56.7% | [2] 67% | [3] 70.2% | [4] 92.4% | [5] 71.6% | [6] 76.6% | [7] 57.2% | [8] 36.2% | [9] 17.4% | [12] 101% | [13] 12.5% | [14] 73.3% | [16] 45.1% | [17] 67.3% | [18] 30.5%

CN1C(=C2C(=O)OC(C)(C)OC2=O)CCC1C(=O)NCc1ccc(Cl)cc1Cl (stereo unspecified)
inactive: [1] 97.5% | [2] 93.3% | [3] 85% | [4] 93.8% | [5] 97% | [6] 95% | [7] 59.5% | [8] 86.4% | [9] 94.6% | [10] 94.7% | [19] 82.9% | [13] 98.2% | [14] 85.8% | [15] 99.8% | [16] 101% | [17] 97.5% | [18] 101%

COc1cc2cc(Oc3ccc(NC(=O)Nc4cccc(C(F)(F)F)c4)cc3)c(C)nc2cc1OCCN1CCOCC1
inactive: [1] 25.4% | [2] 47.7% | [4] 66.3% | [5] 21.4% | [6] 56.2% | [7] 64.2% | [8] 23.9% | [11] 25.1% | [12] 109% | [13] 20.1% | [14] 92% | [15] 57.7% | [16] 28.6% | [17] 86% | [18] 45.3%
active: [9] 6.76% | [10] 9.31%
